{"source": "PubChem BioAssay (NCATS)", "note": "Results filed as inconclusive are left out. A number with no mark means an inactive call. Activity calls are given as the source filed them. Calls come from the whole dose curve; as a rule, active = well fitted cell-killing curve with a large enough effect; inconclusive = small, poorly fitted or top-dose-only effect, or effect the other way; inactive = no such curve, though single readings can be large or run the other way. Potency is the fitted concentration of half-maximal effect."}
{"test": "Quantitative High-Throughput drug screen in 47 multiple myeloma cell lines against the NCATS MIPE library collection: OPM1_PLB cell viability assay (AID 1918989); note: nearly all actives have a fitted effect of over 40% in size", "conditions": "CellTiter-Glo, 48 h; series mostly up to 45.8 µM; viability (% of control): at the top concentration", "how_it_was_run": "(§1)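 Myeloma cells (500/well) treated with MIPE 4.0 compounds for 48 h at 37 °C, 5% CO2. Viability read as ATP via CellTiter-Glo luminescence after 5 min at RT; DMSO-only wells = 100%, media-only = 0% viability.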"}
{"compound": "CC(C)(O)c1cc2nc(-c3cnc(N)nc3)nc(N3CCOCC3)c2s1", "Potency": "0.166 µM (active)"}
{"compound": "O=C(C=Cc1c(C(=O)O)[nH]c2cc(Cl)cc(Cl)c12)Nc1ccccc1", "viability (% of control)": "106%"}
{"compound": "CN1CC[C@@H](c2c(O)cc(O)c3c(=O)cc(-c4ccccc4Cl)oc23)[C@@H](O)C1", "Potency": "0.0833 µM (active)"}
{"compound": "Cc1[nH]c2ccccc2c1CCNCc1ccc(C=CC(=O)NO)cc1", "Potency": "0.0264 µM (active)"}
{"compound": "CCNC(=O)Nc1ccc2ncc(Nc3ccc(C)cc3)nc2n1", "Potency": "7.43 µM (active)"}
{"compound": "COc1cccc(Nc2c(C(N)=O)cnc3c(C)cc(S(=O)(=O)c4cccc(C(=O)N(C)C)c4)cc23)c1", "viability (% of control)": "140% [at 23.2 µM]"}
{"compound": "Cc1cc(Nc2cc(N3CCN(C)CC3)nc(C=Cc3ccccc3)n2)n[nH]1", "Potency": "3.82 µM (active)"}
{"compound": "CC(C)[C@H](C(=O)Nc1ccc(C(=O)NO)cc1)c1ccccc1", "Potency": "0.469 µM (active)"}
{"compound": "CN(C)c1nc(Cc2ccc(NC(=O)c3ccc4ccccc4c3)cc2)nc(Cl)c1CC(=O)O", "viability (% of control)": "142%"}
{"compound": "CCC1=C[C@@H]2CN(C1)Cc1c([nH]c3ccccc13)[C@@](C(=O)OC)(c1cc3c(cc1OC)N(C)[C@@H]1[C@@](O)(C(=O)OC)[C@H](OC(C)=O)[C@]4(CC)C=CCN5CC[C@]31[C@@H]54)C2", "Potency": "0.0264 µM (active)"}
{"compound": "CCCCN1CCC(CNC(=O)c2c3n(c4ccccc24)CCCO3)CC1", "Potency": "23.5 µM (active)"}
{"compound": "COC(=O)Nc1nc2ccc(C(=O)c3ccc(F)cc3)cc2[nH]1", "Potency": "0.59 µM (active)"}
{"compound": "O=C(CCCCCCC(=O)Nc1ccc([C@H]2O[C@@H](CSc3nc(-c4ccccc4)c(-c4ccccc4)o3)C[C@@H](c3ccc(CO)cc3)O2)cc1)NO", "Potency": "8.33 µM (active)"}
{"compound": "Nc1ccc(S(=O)(=O)Nc2ncccn2)cc1", "viability (% of control)": "139%"}
{"compound": "CC(=O)Nc1sc2c(c1-c1nc3ccccc3s1)CNC2", "Potency": "18.7 µM (active)"}
{"compound": "COc1cc2ncn(-c3cc(OCc4ccccc4C(F)(F)F)c(C(N)=O)s3)c2cc1OC", "Potency": "0.743 µM (active)"}
{"compound": "CC(O)C1C(=O)N2C(C(=O)O)=C(SC3CNC(C(=O)N(C)C)C3)C(C)C12", "note": "(centres undefined)", "viability (% of control)": "90.2%"}
{"compound": "COc1cc2c(Oc3ccc4[nH]c(C)cc4c3F)ncnc2cc1OCCCN1CCCC1", "Potency": "5.9 µM (active)"}
{"compound": "COc1cc(-c2nn(C3CCC(N4CCN(C(C)=O)CC4)CC3)c3ncnc(N)c23)ccc1NC(=O)c1cc2ccccc2n1C", "note": "(centres undefined)", "Potency": "2.64 µM (active)"}
{"compound": "Cc1cn2c(-c3cn[nH]c3)cnc2c(Nc2ccc(C(=O)N3CCNCC3)cc2F)n1", "Potency": "18.7 µM (active)"}
{"compound": "COc1c(OCCCN2CCOCC2)ccc2c3n(c(=NC(=O)c4cnc(N)nc4)nc12)CCN3", "Potency": "0.812 µM (active)"}
{"compound": "Cc1c(Cn2c(C)nc3c(C(=O)O)cc(N4CCOCC4)cc32)cccc1C(F)(F)F", "Potency": "18.7 µM (active)"}
{"compound": "NCC(=O)Nc1ccc(-n2nc(C(F)(F)F)cc2-c2ccc3c(ccc4ccccc43)c2)cc1", "Potency": "18.7 µM (active)"}
{"compound": "Cc1c(NC(=O)OC[C@@H]2COCCN2)cn2ncnc(Nc3ccc4c(cnn4Cc4cccc(F)c4)c3)c12", "Potency": "4.18 µM (active)"}
{"compound": "COc1ccc(CC2c3cc(OC)c(OC)cc3CC[N+]2(C)CCC(=O)OCCCCCOC(=O)CC[N+]2(C)CCc3cc(OC)c(OC)cc3C2Cc2ccc(OC)c(OC)c2)cc1OC", "note": "(centres undefined)", "viability (% of control)": "96.3% [at 5.15 µM]"}
{"compound": "CS(=O)(=O)c1ccc(-c2cnc(N)c(C(=O)Nc3ccccc3)n2)cc1", "Potency": "10.5 µM (active)"}
{"compound": "COc1cc(C(=O)NS(=O)(=O)c2ccccc2C)ccc1Cc1cn(C)c2ccc(NC(=O)OC3CCCC3)cc12", "Potency": "7.43 µM (active)"}
{"compound": "COC(=O)Nc1ccc(-c2nc(N3CCOCC3)c3cnn(C4CCN(Cc5cccnc5)CC4)c3n2)cc1", "Potency": "0.0833 µM (active)"}
{"compound": "CCCn1c(=O)c2[nH]c(-c3cnn(Cc4cccc(C(F)(F)F)c4)c3)nc2n(CC)c1=O", "viability (% of control)": "127%"}
{"test": "Quantitative High-Throughput drug screen in 47 multiple myeloma cell lines against the NCATS MIPE library collection: SKMM1_PLB cell viability assay (AID 1919863); note: nearly all actives have a fitted effect of over 35% in size", "conditions": "SKMM1 myeloma viability, CellTiter-Glo ATP, 48 h; viability: hits give low values", "how_it_was_run": "as §1", "units": {"viability": "%"}}
{"compound": "CN[C@H]1CCc2cc(OC)c(OC)c(OC)c2-c2ccc(OC)c(=O)cc21", "Potency": "0.0037 µM (active)"}
{"compound": "O=C(C=Cc1c(C(=O)O)[nH]c2cc(Cl)cc(Cl)c12)Nc1ccccc1", "viability": 114}
{"compound": "CN1CC[C@@H](c2c(O)cc(O)c3c(=O)cc(-c4ccccc4Cl)oc23)[C@@H](O)C1", "Potency": "0.187 µM (active)"}
{"compound": "Cc1[nH]c2ccccc2c1CCNCc1ccc(C=CC(=O)NO)cc1", "Potency": "0.105 µM (active)"}
{"compound": "COc1cccc(Nc2c(C(N)=O)cnc3c(C)cc(S(=O)(=O)c4cccc(C(=O)N(C)C)c4)cc23)c1", "viability": 113}
{"compound": "Cc1cc(Nc2cc(N3CCN(C)CC3)nc(C=Cc3ccccc3)n2)n[nH]1", "Potency": "42.9 µM (active)"}
{"compound": "CCC1=C[C@@H]2CN(C1)Cc1c([nH]c3ccccc13)[C@@](C(=O)OC)(c1cc3c(cc1OC)N(C)[C@@H]1[C@@](O)(C(=O)OC)[C@H](OC(C)=O)[C@]4(CC)C=CCN5CC[C@]31[C@@H]54)C2", "Potency": "0.0235 µM (active)"}
{"compound": "CCCCN1CCC(CNC(=O)c2c3n(c4ccccc24)CCCO3)CC1", "Potency": "16.6 µM (active)"}
{"compound": "COC(=O)Nc1nc2ccc(C(=O)c3ccc(F)cc3)cc2[nH]1", "Potency": "0.469 µM (active)"}
{"compound": "Nc1ccc(S(=O)(=O)Nc2ncccn2)cc1", "viability": 155}
{"compound": "CC(=O)Nc1sc2c(c1-c1nc3ccccc3s1)CNC2", "Potency": "16.6 µM (active)"}
{"compound": "COc1cc2ncn(-c3cc(OCc4ccccc4C(F)(F)F)c(C(N)=O)s3)c2cc1OC", "Potency": "0.166 µM (active)"}
{"compound": "COc1cc2c(Oc3ccc4[nH]c(C)cc4c3F)ncnc2cc1OCCCN1CCCC1", "Potency": "20.9 µM (active)"}
{"compound": "COc1cc(-c2nn(C3CCC(N4CCN(C(C)=O)CC4)CC3)c3ncnc(N)c23)ccc1NC(=O)c1cc2ccccc2n1C", "note": "(centres undefined)", "Potency": "14.8 µM (active)"}
{"compound": "CCCCCN(CCC12CC3CC(CC(C3)C1)C2)C(=O)NCCCc1ccncc1", "Potency": "23.5 µM (active)"}
{"compound": "Cc1cn2c(-c3cn[nH]c3)cnc2c(Nc2ccc(C(=O)N3CCNCC3)cc2F)n1", "Potency": "18.7 µM (active)"}
{"compound": "COc1c(OCCCN2CCOCC2)ccc2c3n(c(=NC(=O)c4cnc(N)nc4)nc12)CCN3", "Potency": "0.162 µM (active)"}
{"compound": "NCC(=O)Nc1ccc(-n2nc(C(F)(F)F)cc2-c2ccc3c(ccc4ccccc43)c2)cc1", "Potency": "37.2 µM (active)"}
{"compound": "COc1cc(C(=O)NS(=O)(=O)c2ccccc2C)ccc1Cc1cn(C)c2ccc(NC(=O)OC3CCCC3)cc12", "Potency": "18.7 µM (active)"}
{"compound": "COC(=O)Nc1ccc(-c2nc(N3CCOCC3)c3cnn(C4CCN(Cc5cccnc5)CC4)c3n2)cc1", "Potency": "2.09 µM (active)"}
